Rab9 promoter act: qHTS Assay for Rab9 Promoter Activators; actives 2.8% (n = 320,000); AID 485297, 2010; Potency, µM (series often up to 9.22 µM), for the others: at the highest dose activation, negative = inhibition, actives largely listed as activators; Huh7 Rab9 promoter-luciferase reporter, luminescence, 24 h; also: % of control where 0% means no effect; nearly all actives have a fitted effect of over 60% in size
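Using Huh7 cells stably transfected with Rab9 promoter–luciferase, compounds were incubated 24 h at 37 °C, 5% CO2; luciferase luminescence was read 10 min after reagent addition.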
SMN2 splice enh: qHTS Assay for Enhancers of SMN2 Splice Variant Expression. HEK293 SMN2-luciferase splicing reporter, luminescence, 30-36 h. Potency, µM (titrated, usually from 46.1 µM), for the others: top-dose activity change, positive = activation, hits mostly activators. actives 2.8% (n = 210,000); also: % of control where 0% means no effect; nearly all actives have a fitted effect of over 55% in size
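qHTS luciferase splicing reporter: luminescence rises when SMN2 exon 7 is included in transfected HEK293 cells. Compound exposure lasted 30-36 h at 37C, with 4.5 mM final sodium butyrate as control, followed by a ONE-Glo read.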
FLuc modulator: qHTS profiling assay for firefly luciferase inhibitor/activator using purifed enzyme and Km concentrations of substrates (counterscreen for miR-21 project); actives 6.9% (n = 360,000); Luciferin 4-monooxygenase (Photinus pyralis), P08659; AID 588342, 2011; purified FLuc, Km substrates, luminescence inhibition; Potency, µM (top dose mostly 57.5 µM), for the others: at the top dose activity change, negative = inhibition, most hits filed as inhibitors;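 also: plate controls were vehicle for no effect and reference inhibitor for full effect; nearly all actives have a fitted effect of over 55% in size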
Target sequence (P08659 whole entry, looked up): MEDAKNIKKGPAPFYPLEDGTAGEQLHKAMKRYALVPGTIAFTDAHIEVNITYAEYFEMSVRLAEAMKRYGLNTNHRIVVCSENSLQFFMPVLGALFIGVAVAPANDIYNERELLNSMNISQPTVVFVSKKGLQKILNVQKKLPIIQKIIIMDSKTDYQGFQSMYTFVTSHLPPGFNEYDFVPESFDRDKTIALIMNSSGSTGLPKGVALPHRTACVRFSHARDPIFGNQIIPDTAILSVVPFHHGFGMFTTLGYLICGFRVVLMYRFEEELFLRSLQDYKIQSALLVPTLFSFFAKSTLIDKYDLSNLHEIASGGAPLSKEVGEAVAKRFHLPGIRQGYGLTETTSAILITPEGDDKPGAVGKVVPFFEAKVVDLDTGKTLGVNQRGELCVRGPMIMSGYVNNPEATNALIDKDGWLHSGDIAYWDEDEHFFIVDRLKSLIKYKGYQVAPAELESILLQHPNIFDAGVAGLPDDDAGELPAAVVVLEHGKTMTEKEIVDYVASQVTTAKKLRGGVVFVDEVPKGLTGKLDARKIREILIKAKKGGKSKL
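Purified P. pyralis luciferase (10nM final) with 10uM D-luciferin and 10uM ATP (Km levels) in 50mM Tris acetate pH 7.5, 10mM Mg acetate, 0.01% Tween-20, 0.05% BSA; qHTS 6-point titration, ~60 µM downward; luminescence read.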
ELG1 genotox: qHTS screen for small molecules that induce genotoxicity in human embryonic kidney (HEK293T) cells expressing luciferase-tagged ELG1. HEK293T ELG1-luciferase reporter, luminescence, 16 h. actives 1.3% (n = 330,000). AID 504466, 2011. Potency, µM (titrated, usually from 46 µM), for the others: top-dose activity change, positive = activation, actives largely listed as activators; also: % of control where 0% means no effect; nearly all actives have a fitted effect of over 60% in size
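DMSO vehicle served as control against compound-treated ELG1-luciferase HEK293T cells; exposure lasted 16 hr at 37 °C and 5% CO2, followed by ONE-Glo luminescence detection after 30 min.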
Luc counter: Counterscreen for Luciferase (Kinase-Glo TM) Inhibition; actives 0.28% (n = 200,000); Kinase-Glo luciferase, ATP luminescence, 8 min; Potency, µM (titrated, usually from 38.3 µM), for the others: top-dose activity change, negative = inhibition, actives largely listed as inhibitors; Luciferin 4-monooxygenase (Photuris pensylvanica), Q27757; also: % is scaled to controls: 0 for no effect and ±100 for the full control effect; nearly all actives have a fitted effect of over 60% in size
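Kinase-Glo luciferase light output from ATP and luciferin was measured with 10 uM ATP, within the enzyme's linear range. Buffer: 50 mM imidazole pH 7.2, 50 mM KCl, 7 mM MgCl2, 0.01% Tween 20, 0.05% BSA; luminescence read after 8 min at ambient temperature.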
NPC1 prom act: qHTS Assay for NPC1 Promoter Activators | Potency, µM (series often up to 9.22 µM), without a hit: at the highest dose activation, actives largely listed as activators | AID 485313, 2010 | actives 2.4% (n = 320,000) | Huh7 NPC1 promoter luciferase reporter, 24 h; also: % of control where 0% means no effect; nearly all actives have a fitted effect of over 60% in size
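Cells: Huh7 expressing luciferase under the NPC1 promoter, 1500/well. Seeded 2 h, compound added, incubated 24 h at 37 °C. Luciferase reagent, 10 min ambient, then luminescence.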
The depositor's hits bear a star; ? = inconclusive; / = no result shown; [ ] = dose if it differs, or a comment. An excerpt weighted towards active compounds, which were near 7.4% of everything screened. Calls follow the shape of the dose curve; as a rule, active = well fitted curve in the direction sought with a large enough effect; inconclusive = small, poorly fitted or top-dose-only effect, or another doubt; inactive = no such curve, though single readings can be large; an effect the other way counts as inactive or inconclusive. Potency is read from the fitted curve at half-maximal effect.

SMILES	Rab9 promoter act	SMN2 splice enh	FLuc modulator	ELG1 genotox	Luc counter	NPC1 prom act
CC(/C=N/NC(=O)CSc1n[nH]c(=O)[nH]c1=O)=C\c1ccccc1	9%	/	15µM*	-2%	/	-3%
CC1CC2C3CC(F)C4=CC(=O)C=C[C@@]4(C)[C@@]3(F)C(O)C[C@]2(C)[C@]1(O)C(=O)COC(=O)C(C)(C)C (stereo not given in full)	/	4%	/	/	-5%	/
O=C(NNC(=O)c1ccc(NC(=O)c2ccccc2)cc1)Nc1ccccc1	-4%	-1%	-12%	18%	-4%	-1%
COc1cccc(CNCCSc2nnnn2C)c1OCc1ccc(Cl)cc1Cl	/	?	0%	/	/	/
c1ccc(-c2csc(Nc3ccc4c(c3)OCCO4)n2)cc1	/	4µM*	0.54µM*	/	-12%	/
COc1ccc(-c2cc3nc(C)c(CCC(=O)N4CCN(c5cccc(Cl)c5)CC4)c(C)n3n2)c(OC)c1	/	1%	-6%	/	/	/
COc1ccc2c(c1)CCc1c(C(=O)Nc3ccc(OC)cc3OC)noc1-2	/	8%	-6%	/	/	/
COCCN(CCOC)C(=O)c1ccc(Cc2nc3ccccc3[nH]2)cc1	/	/	/	/	2%	/
Cc1nc2ccc(C(=O)OCc3ccccc3Br)cc2nc1C	1.1µM*	8%	12µM*	?	-8%	3.2µM*
Cc1ccc(-c2nc(N/N=C/c3ccncc3)c3ccccc3n2)cc1	2µM*	-24%	0.076µM*	?	2.2µM*	?
CC(C)n1nnnc1SCC(=O)c1ccc2c(c1)OCCO2	3.5µM*	-9%	4.8µM*	11%	0%	3.5µM*
COCCNC(=S)NNC(=O)c1cc(-c2cccnc2)nc2ccccc12	0%	/	8.5µM*	1%	/	-2%
O=C(/C=C/c1ccco1)Nc1nnc(-c2ccco2)s1	20%	/	0%	5%	2%	0%
O=C(/C=C/c1ccco1)NC1=NCCS1	2.5µM*	8.9µM*	11µM*	9.2µM*	-15%	2.2µM*
O=C(/C=C/c1ccc(-c2ccccc2[N+](=O)[O-])o1)c1ccco1	?	9%	19µM*	2%	-3%	2%
O=C(OCc1ccc(Cl)c(Cl)c1)c1cccnc1Cl	-5%	/	?	2%	/	-3%
COc1ccc(NC(=O)C2=C(C)Nc3nc(SCc4ccc(Cl)cc4)nn3C2c2cccc(OC)c2OC)cc1 (stereo not given)	/	/	-1%	/	/	/
CCCC(=O)c1ccc(N2CCN(S(=O)(=O)c3ccccc3)CC2)c(F)c1	-3%	-7%	1%	-11%	0%	-11%
Cc1ccnc(N/N=C/c2ccccc2)n1	1.3µM*	13µM*	7.6µM*	?	-25%	2.5µM*
Nc1nc2n[nH]nc2c(=O)[nH]1	/	-20%[20.6 µM]	/	/	-6%[17.1 µM]	/
Cc1ccc(/C=C/C(=O)c2ccc(N3CCOCC3)cc2)s1	?	22µM*	0.34µM*	9%	?	?
CCC1SC(=Nc2cccc(C)c2)NC1=O (stereo not given)	0%	/	-9%	3%	/	0%
O=C(CCN1C(=O)/C(=C\c2ccco2)SC1=S)Nc1ccc(C(=O)O)c(O)c1	-1%	/	11µM*	0%[9.26 µM]	/	0%
c1ccc2c(c1)CCc1c-2nc2ccccc2c1N1CCOCC1	-13%	/	-10%	-7%	/	-3%
COc1ccc(NC(=O)Cc2coc3cc(C)ccc23)cc1S(=O)(=O)N1CCOCC1	20%	-5%	15µM*	2%	2%	13%
SMILES	Rab9 promoter act	SMN2 splice enh	FLuc modulator	ELG1 genotox	Luc counter	NPC1 prom act
O=C(O)c1ccc(NC(=O)c2ccccc2NC(=O)c2ccccc2Br)cc1	1%	/	17µM*	5%	/	0%
Cc1ccc2nc(/C(C#N)=C\c3ccc([N+](=O)[O-])o3)[nH]c2c1	-28%	-97%	-15%	1%	-4%	-36%
CCc1ccc(CNC(=O)CN2C(=O)c3cccnc3Oc3ccc(C)cc32)cc1	/	/	-11%	/	/	/
Cc1csc(NC(=O)CCc2c(C)nc3cc(-c4cccc(F)c4)nn3c2C)n1	-7%	-44%	6%	-11%	-2%	0%
O=C(c1ccccc1Cl)N1CCN(S(=O)(=O)c2cccs2)CC1	7%	/	1%	2%	/	1%
C/C(=N/NC(=O)c1cc(-c2ccc(Br)s2)[nH]n1)c1ccco1	-8%	-10%	24µM*	4%	0%	1%
CCCCn1c(SCc2c(C)noc2C)nc2cc(S(N)(=O)=O)ccc21	-6%	?	3%	18µM*	1%	-5%
Cc1cccn2cc(-c3cccc(NC(=O)c4cccs4)c3)nc12	24%	18%	4.8µM*	5%	0%	13%
COc1cc(OC)cc(C(=O)N[C@H](C(=O)OCc2cc(=O)oc3cc(C)ccc23)C(C)C)c1	-1%	-4%	8.5µM*	-2%	-1%	-4%
COc1ccccc1C(=O)OCc1cc(=O)n2nc(C(C)C)sc2n1	/	/	-16%	/	/	/
Cc1cc(NC(=O)NCc2ccccc2)c(=O)n(Cc2ccccc2F)c1	20%	/	5.4µM*	14%	/	11%
CCOC(=O)N1CCN(c2ccc(S(=O)(=O)N3CCOCC3)cn2)CC1	/	/	/	0%	/	/
Cc1nc2ncnn2c(C)c1CCC(=O)N1CCN(c2ccccc2)CC1	/	1%	-5%	/	/	/
CCOc1ccc(OCC)c(NS(=O)(=O)c2c(C)[nH]c(=O)[nH]c2=O)c1	/	/	-14%	/	/	/
COc1cccc(-n2c(=O)c3c(C)c(C(=O)N(C)C)sc3n(Cc3ccc(F)cc3Cl)c2=O)c1	/	/	5%	/	/	/
Cc1cccc(CCNC(=O)c2cnc3c(C)cccn3c2=O)c1	/	/	4.3µM*	/	/	/
O=C(O)c1ccc(-c2ccc(Cl)cc2Cl)o1	18%	-7%	?	12%	-2%	1%
O=C(O)c1cccc(NC(=O)c2ccc3c(c2)C(=O)N(c2ccccc2)C3=O)c1	-2%	/	0.27µM*	4%	/	2%
O=C(NC1CC1)c1ccc(Cn2c(SCc3cccc(F)c3)nc3cccnc32)cc1	/	/	-16%	/	/	/
CCc1ccc(C(=O)CC2(O)C(=O)N(CCc3ccccc3)c3ccc(Cl)cc32)cc1 (stereo not given)	/	-11%	-8%	/	/	/
Cn1c(SCC(=O)Nc2cccc(C(=O)O)c2)nnc1-c1cc2cc(Br)ccc2o1	-1%	/	2.7µM*	0%	3%	7%
COc1cccc(-c2nn(-c3ccc(C)cc3)cc2C(=O)N2CCN(C3CCS(=O)(=O)C3)CC2)c1 (stereo not given)	1%	/	15µM*	-2%	/	5%
O=C(Nc1ccc(Cl)cc1)Nc1ccc2c(c1)OCO2	1.8µM*	/	2.1µM*	4.1µM*	/	1.1µM*
Cc1ccc(NC(=O)CNC(=O)c2ccc(C)o2)cc1	-1%	/	-7%	3%	/	3%

High-throughput results as filed in PubChem BioAssay.
